For 11 molecules, Percent Effect results are on record in ChEMBL document CHEMBL3988442, “University of Dundee, Small-Polar-MMV Screening Library” (2021).

Each structure is given as a SMILES string. For some of these results: Entries with a potency or affinity are not part of this list.

Holding throughout (set-up): scale not given: direction of the effect not stated beside the values
Test [1] has as its target Protein translocase subunit SecA (Escherichia coli (strain K12)) (UniProt P10408). Put plainly: Assay to Identify E. coli SecA ATPase Inhibitors. The test is classed as functional. As to conditions: 30 µM.
For test [2], the target named is T1, Ubiquitin-activating enzyme e1, putative (Leishmania donovani (strain BPK282A1)) (UniProt E9BSI1).
T1 sequence (whole entry): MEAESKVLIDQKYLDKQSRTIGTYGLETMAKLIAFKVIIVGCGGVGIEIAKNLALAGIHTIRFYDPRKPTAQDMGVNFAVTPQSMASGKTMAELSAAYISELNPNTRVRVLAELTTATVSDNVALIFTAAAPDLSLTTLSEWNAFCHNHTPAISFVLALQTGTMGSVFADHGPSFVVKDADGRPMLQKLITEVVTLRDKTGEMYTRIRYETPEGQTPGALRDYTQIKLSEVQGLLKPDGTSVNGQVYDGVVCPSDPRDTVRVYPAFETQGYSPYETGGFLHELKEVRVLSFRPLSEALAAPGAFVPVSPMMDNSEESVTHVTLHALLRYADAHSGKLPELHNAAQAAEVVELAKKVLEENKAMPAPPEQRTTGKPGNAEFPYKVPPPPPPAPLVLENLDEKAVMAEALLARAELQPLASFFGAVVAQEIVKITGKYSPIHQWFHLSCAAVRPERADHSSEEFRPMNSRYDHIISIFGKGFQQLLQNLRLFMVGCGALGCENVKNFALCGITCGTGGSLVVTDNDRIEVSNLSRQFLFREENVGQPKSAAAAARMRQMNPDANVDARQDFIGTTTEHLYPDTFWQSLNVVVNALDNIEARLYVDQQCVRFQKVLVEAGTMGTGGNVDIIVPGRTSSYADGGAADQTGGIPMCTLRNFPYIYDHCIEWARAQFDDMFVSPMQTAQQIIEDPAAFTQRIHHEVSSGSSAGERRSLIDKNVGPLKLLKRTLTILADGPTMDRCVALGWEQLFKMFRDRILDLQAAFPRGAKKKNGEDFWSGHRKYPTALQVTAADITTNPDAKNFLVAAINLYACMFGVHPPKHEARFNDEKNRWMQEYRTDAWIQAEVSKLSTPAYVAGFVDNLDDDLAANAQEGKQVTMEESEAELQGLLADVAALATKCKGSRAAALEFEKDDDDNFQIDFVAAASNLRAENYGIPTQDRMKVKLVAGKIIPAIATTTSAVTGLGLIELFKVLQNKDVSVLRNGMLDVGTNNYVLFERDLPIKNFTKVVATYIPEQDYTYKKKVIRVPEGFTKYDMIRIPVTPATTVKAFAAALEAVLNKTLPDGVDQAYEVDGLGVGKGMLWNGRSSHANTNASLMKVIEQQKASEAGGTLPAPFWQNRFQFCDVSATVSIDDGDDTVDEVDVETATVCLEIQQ
Put plainly: Leishmania donovani Ubiquitin Activating Enzyme (LdE1). As to conditions: 30 µM. It is filed as functional.

In test [3] the target is AMP-activated protein kinase, AMPK (Homo sapiens) (UniProt P54646+O43741+P54619+Q9UGJ0+Q9Y478+Q13131+Q9UGI9). Nature of the test: AMP-dependent Kinase enzyme assay. An in vitro enzyme assay that detects ADP turnover that is directly proportional to AMPK activity. This uses naive AMPK that is activated during the assay with MK-8722. It is filed as functional. The settings on record: 30 µM.

Test [4] concerns the target Sialic acid-binding Ig-like lectin 9 (Homo sapiens) (UniProt Q9Y336). Put plainly: Hs-Siglec9 ALPHAscreen SOP 20170721. The settings on record: 10 µM.
For the next test, the system named is Trypanosoma cruzi. Nature of the test: Trypanosoma cruzi phosphomannomutase and mannose-1-phosphate guanylyltransferase assay. It is filed as functional. The settings on record: 10 µM.
Test [5] addresses T2, Arginase-2, mitochondrial (Homo sapiens) (UniProt P78540).
T2 sequence (whole entry): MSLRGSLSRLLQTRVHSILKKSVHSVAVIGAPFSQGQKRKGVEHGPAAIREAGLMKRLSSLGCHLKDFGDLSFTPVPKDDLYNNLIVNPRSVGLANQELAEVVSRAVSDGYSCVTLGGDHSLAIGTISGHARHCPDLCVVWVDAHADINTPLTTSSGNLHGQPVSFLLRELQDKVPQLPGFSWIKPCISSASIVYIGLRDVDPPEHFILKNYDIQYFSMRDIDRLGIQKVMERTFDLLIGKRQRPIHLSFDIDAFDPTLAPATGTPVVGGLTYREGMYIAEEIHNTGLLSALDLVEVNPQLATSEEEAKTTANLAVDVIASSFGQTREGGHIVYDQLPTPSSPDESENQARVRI
Nature of the test: in vitro enzyme assay to detect the production of urea directly proportional to the activity of Arginase II. Also: in the data most compounds retested in dose-response had high values. It is filed as functional. As to conditions: 33.3 µM.

Test [6] deals with T3, Proteasome subunit beta (Trypanosoma cruzi) (UniProt O96673).
T3 sequence (whole entry): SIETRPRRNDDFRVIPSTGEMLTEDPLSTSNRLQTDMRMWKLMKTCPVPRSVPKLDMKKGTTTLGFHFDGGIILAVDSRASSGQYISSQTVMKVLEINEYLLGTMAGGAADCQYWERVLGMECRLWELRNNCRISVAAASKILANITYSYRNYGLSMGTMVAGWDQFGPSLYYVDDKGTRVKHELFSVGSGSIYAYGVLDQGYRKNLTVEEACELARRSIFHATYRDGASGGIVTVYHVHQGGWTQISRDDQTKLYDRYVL
Nature of the test: Trypanosoma cruzi proteasome chymotrypsin-like activity (TcProtChymo) assay. Also: in the data most compounds retested in dose-response had high values. It is filed as functional. As to conditions: 9.37 µM.

The species entered for another test is Homo sapiens. Put plainly: To identify inhibition of the IFN signalling (Jak-Stat) pathway via expression of an eGFP reporter gene under the control of an IFN-stimulated response element (ISRE) containing MxA promoter. The test is classed as functional. The settings on record: 30 µM. For orientation: In a reporter assay the amount or activity of a reporter protein is the signal.

In test [7] the target is T4, Tyrosyl-tRNA synthetase, putative (Trypanosoma cruzi (strain CL Brener)) (UniProt Q4DSP6).
T4 sequence (whole entry): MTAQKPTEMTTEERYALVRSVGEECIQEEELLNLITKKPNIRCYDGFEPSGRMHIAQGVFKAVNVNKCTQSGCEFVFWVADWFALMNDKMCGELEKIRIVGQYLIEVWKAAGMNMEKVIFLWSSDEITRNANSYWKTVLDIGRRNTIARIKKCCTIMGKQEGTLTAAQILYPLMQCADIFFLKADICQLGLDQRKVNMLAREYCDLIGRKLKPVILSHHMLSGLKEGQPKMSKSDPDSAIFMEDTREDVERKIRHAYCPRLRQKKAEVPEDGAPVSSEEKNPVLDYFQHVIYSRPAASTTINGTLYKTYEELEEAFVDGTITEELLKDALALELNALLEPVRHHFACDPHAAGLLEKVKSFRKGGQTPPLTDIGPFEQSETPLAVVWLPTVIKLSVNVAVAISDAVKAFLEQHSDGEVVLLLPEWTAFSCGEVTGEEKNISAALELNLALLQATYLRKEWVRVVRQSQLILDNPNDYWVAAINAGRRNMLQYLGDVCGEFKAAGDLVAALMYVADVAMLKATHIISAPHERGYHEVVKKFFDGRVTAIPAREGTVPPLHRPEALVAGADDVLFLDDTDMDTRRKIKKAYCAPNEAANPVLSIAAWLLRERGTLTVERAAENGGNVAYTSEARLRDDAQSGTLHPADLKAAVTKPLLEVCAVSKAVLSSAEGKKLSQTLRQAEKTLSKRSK
Put plainly: Trypanosoma cruzi tyrosyl tRNA synthetase (TcYRS) _High Tyrosine SOP. Also: in the data most compounds retested in dose-response had high values. The settings on record: 30 µM. It is filed as functional.

Test [8] deals with T4, Tyrosyl-tRNA synthetase, putative (Trypanosoma cruzi (strain CL Brener)). Put plainly: Trypanosoma cruzi tyrosyl tRNA synthetase (TcYRS) SOP. The test is classed as functional. As to conditions: 30 µM.
For test [9], the target named is Chromo domain-containing protein 1 (Saccharomyces cerevisiae (strain ATCC 204508 / S288c) (Baker's yeast)) (UniProt P32657). Nature of the test: ScCHD-1 Enzyme Inhibition Assay. Also: in the data most compounds retested in dose-response had high values. The test is classed as functional. The settings on record: 30 µM.
Chromo domain-containing protein 1 (Saccharomyces cerevisiae (strain ATCC 204508 / S288c) (Baker's yeast)), sequence (P32657 whole entry, the tested form may be a part): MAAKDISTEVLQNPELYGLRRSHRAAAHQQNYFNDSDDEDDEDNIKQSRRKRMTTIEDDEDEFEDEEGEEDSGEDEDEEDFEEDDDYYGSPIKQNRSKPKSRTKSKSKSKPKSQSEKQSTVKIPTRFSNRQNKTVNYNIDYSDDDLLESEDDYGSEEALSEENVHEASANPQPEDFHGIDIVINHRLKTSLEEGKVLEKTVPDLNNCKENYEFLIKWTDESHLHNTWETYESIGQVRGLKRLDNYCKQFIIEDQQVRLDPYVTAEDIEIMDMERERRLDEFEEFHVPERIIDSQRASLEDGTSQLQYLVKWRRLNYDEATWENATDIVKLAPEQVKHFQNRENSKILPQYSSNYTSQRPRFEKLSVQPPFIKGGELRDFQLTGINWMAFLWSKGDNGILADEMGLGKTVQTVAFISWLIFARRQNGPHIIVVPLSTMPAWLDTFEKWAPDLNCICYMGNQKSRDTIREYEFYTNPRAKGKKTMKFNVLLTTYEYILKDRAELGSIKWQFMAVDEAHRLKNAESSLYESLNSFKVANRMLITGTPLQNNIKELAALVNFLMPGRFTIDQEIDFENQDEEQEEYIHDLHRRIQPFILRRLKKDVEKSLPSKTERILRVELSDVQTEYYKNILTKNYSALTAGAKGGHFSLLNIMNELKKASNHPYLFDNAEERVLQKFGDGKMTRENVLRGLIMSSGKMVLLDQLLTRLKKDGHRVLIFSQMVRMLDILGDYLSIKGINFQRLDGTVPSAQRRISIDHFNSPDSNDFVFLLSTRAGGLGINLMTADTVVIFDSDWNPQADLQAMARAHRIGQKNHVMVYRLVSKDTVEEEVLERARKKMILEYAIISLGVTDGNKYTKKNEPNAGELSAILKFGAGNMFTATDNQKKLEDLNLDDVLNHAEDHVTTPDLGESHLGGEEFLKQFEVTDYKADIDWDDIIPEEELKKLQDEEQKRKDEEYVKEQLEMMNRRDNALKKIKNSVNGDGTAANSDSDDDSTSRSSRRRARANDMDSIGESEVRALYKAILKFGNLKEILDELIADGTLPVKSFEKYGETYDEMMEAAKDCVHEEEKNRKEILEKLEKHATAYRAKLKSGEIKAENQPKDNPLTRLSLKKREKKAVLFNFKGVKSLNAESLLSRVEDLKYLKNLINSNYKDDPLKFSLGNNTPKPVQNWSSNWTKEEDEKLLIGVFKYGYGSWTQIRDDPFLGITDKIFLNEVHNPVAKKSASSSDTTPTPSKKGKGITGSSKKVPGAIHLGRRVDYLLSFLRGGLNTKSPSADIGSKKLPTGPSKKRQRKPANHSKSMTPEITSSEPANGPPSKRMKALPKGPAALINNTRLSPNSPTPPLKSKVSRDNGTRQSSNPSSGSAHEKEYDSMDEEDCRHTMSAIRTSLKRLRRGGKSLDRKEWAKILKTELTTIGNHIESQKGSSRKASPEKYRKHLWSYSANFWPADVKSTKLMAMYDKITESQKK

Protein translocase subunit SecA (Escherichia coli (strain K12)), sequence (P10408 whole entry): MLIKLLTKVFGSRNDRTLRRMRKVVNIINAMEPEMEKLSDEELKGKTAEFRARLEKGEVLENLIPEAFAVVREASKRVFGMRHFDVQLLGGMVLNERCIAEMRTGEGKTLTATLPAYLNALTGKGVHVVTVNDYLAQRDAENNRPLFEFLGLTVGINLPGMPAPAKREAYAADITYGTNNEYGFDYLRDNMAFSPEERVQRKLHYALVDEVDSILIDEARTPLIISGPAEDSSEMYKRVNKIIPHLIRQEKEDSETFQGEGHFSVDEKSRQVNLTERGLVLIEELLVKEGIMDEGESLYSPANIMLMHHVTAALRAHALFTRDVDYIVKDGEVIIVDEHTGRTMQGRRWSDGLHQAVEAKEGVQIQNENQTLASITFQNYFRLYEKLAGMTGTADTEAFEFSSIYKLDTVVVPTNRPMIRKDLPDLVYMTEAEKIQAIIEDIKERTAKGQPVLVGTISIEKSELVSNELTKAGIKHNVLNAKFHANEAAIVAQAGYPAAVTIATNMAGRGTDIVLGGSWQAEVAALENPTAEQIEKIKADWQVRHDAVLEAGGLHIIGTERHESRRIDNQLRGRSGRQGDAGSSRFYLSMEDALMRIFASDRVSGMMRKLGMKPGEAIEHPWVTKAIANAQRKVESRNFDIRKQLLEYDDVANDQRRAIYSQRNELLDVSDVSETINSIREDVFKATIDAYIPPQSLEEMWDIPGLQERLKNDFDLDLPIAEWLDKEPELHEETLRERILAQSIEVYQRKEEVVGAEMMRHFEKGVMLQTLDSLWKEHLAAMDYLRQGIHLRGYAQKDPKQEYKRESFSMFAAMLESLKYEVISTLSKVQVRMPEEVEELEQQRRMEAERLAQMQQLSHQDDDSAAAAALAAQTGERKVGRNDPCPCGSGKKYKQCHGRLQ
Sialic acid-binding Ig-like lectin 9 (Homo sapiens), sequence (Q9Y336 whole entry): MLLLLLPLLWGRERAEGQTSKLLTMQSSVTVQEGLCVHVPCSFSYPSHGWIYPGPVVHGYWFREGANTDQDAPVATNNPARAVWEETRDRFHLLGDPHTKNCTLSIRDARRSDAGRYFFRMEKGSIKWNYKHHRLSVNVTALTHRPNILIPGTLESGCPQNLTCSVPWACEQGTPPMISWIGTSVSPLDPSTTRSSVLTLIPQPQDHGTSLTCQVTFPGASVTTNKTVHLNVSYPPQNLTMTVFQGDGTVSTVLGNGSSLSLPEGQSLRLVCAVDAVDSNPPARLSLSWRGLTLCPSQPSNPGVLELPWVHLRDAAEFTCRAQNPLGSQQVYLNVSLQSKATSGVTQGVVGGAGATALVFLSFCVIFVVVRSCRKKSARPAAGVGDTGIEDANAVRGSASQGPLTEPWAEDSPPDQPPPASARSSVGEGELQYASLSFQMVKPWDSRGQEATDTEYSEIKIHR

Take `CCc1nnc2n1CCN(CC(=O)Nc1sccc1C#N)C2`: the Percent Effect is -4.04% in test [1]; 10.5% in test [2]; -7.74% in [3]; -3.22% in [4]; -8.68% in the test with Trypanosoma cruzi; 5.4% in [5]. Besides, the Percent Effect in test [6] was 12.6%; in the test listed under Homo sapiens it was -5.63%; in test [7], 5.42%; in test [8] it was 6.17%; in test [9] it was -3.17%.
For the molecule `Cc1nc(C)n(CC2CCCCN2Cc2nnc(C3CC3)o2)n1` (stereo unspecified), the Percent Effect amounted to 0.312% in [1]; 2.6% in [2]; 3.13% in test [3]; 1.14% in test [4]; 3.37% in the test with Trypanosoma cruzi; 0.712% in test [5]. The Percent Effect in [6] is 1.69%; in the test listed under Homo sapiens it was 1.94%; in test [7], 0.971%; in [8], 7.32%; in [9], -9.02%.
Consider `CCN(C(=O)COC)C(c1cccnc1)c1ccc2c(c1)CCO2` (stereo unspecified), for which the Percent Effect in [1] was 2.93%; in test [2], 2.74%; in [3], 0.259%; in test [4] it was 5.98%; with Trypanosoma cruzi it was -8.13%; in test [5], -1.2%. Further, the Percent Effect is 19.8% in test [6]; 5.88% in the test filed under Homo sapiens; 9.38% in test [7]; 11.1% in [8]; -1.24% in test [9].
With `O=C(NCc1nnc2ccccn12)N1CCc2sccc2C1`, the Percent Effect in [1] was -3.42%; in test [2], -6.33%; in [3] it was 6.9%; in test [4], 2.84%; with Trypanosoma cruzi, -1.33%; in test [5] it was 1.94%. Moreover, the Percent Effect in test [6] is 7.89%; in the test listed under Homo sapiens, 11.1%; in test [7], 2.08%; in test [8] it was 7.59%; in test [9], -7.88%.
Regarding `Cc1ccc(CN2CCC3(CC2)CC(c2cccnc2)CO3)s1` (stereo unspecified), the Percent Effect in [1] was -5.83%; in [2], 5.41%; in test [3] it was 1.22%; in [4] it was -3.96%; in the test with Trypanosoma cruzi, 0%; in test [5] it was 7.08%. Also, the Percent Effect is 4.65% in test [6]; 0.622% in the test listed under Homo sapiens; 8.91% in test [7]; 11% in test [8]; -2.92% in test [9].
Regarding `Cc1nc(C)n(CC2CN(c3ncnc4[nH]ccc34)CCO2)n1` (stereo unspecified), the Percent Effect in test [1] is -2.48%; in [2], 11.4%; in test [3], 24%; in [4], -0.101%; in the test on Trypanosoma cruzi it was -3.38%; in test [5], -2.37%. Further, the Percent Effect in test [6] is 6%; in the test filed under Homo sapiens, 28.6%; in test [7], 2.08%; in test [8], 12.7%; in test [9] it was -20.9%.
As to `Cc1nn(C)c(Cl)c1C1CCCN1CCc1ccccn1` (stereo unspecified), the Percent Effect was 3.64% in test [1]; -3.8% in [2]; 12.3% in [3]; 1.51% in test [4]; -1.74% with Trypanosoma cruzi; 7.53% in test [5]. Besides, the Percent Effect in test [6] was 5.83%; in the test listed under Homo sapiens it was 4.77%; in [7], -1.04%; in [8], 2.53%; in test [9] it was -11.7%.
With `Cc1cnccc1CN1C[C@@H](O)[C@H](Oc2cccc(F)c2)C1`, the Percent Effect in test [1] was -3.16%; in test [2], 1.35%; in [3], 10%; in test [4], 2.32%; in the test on Trypanosoma cruzi it was 3.36%; in [5], 0.696%. Further, the Percent Effect was 4.37% in test [6]; 16.3% in the test listed under Homo sapiens; 0% in test [7]; 1.3% in test [8]; -22.9% in test [9].
In the case of `NS(=O)(=O)c1ccc(NC(=O)CSc2ccc3c(c2)CCC3)cc1`, the Percent Effect in test [1] is -2.43%; in [2], -2.7%; in test [3], 2.08%; in [4] it was -4.31%; in the test on Trypanosoma cruzi, -4.69%; in test [5], -21.2%. For the same molecule, the Percent Effect in test [6] is 13.1%; in the test listed under Homo sapiens, 6.93%; in [7], 1.98%; in [8], -13.4%; in [9], 17.3%.
As for `CCn1c(N)nc2cc(C(=O)NCCc3ccccc3C)cnc21`, the Percent Effect is -2.81% in test [1]; 13.7% in [2]; 9.51% in [3]; 3.5% in [4]; 5.09% in the test with Trypanosoma cruzi; 15% in test [5]. Moreover, the Percent Effect in [6] was 22.7%; in the test listed under Homo sapiens, 20.2%; in test [7] it was 5.38%; in test [8], 17.5%; in test [9], -12.1%.
With `Cc1c[nH]cc1C(=O)N1CCN(Cc2nc(C(C)C)no2)CC1`, the Percent Effect in test [1] was -5.12%; in test [2] it was 8.11%; in test [3], -5.14%; in [4], 9.52%; in the test with Trypanosoma cruzi, -3.81%; in test [5] it was -2.77%. Besides, the Percent Effect in test [6] is -3.05%; in the test filed under Homo sapiens, 17.2%; in test [7] it was 2.97%; in test [8], 11%; in test [9] it was 1.56%.
